Consider 59 compounds from PubChem BioAssay AID1224817 (Yan Lab, Georgia Cancer Center, Augusta University, 2016).

The campaign covered roughly 2,000 compounds. About 25 (1%) were called active.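 The calls were made as follows: active = log2 luciferase ratio at or below -0.5849, meaning signal at two thirds of solvent-only control or lower; inactive = the rest.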 Shown is part of a subset that was picked to be rich in actives.

This assay in a line: inhibitors of EIF4E gene expression, primary screen, cell-based, HT1080, luciferase reporter (AID 1224817).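 Also: luciferase reports endogenous eIF4E expression since it is co-expressed from the native EIF4E locus.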 The note with it: HT1080 EIF4E-luc2 knock-in reporter, 16 h, at 2.5 µM, active compounds read low. For orientation: In a reporter assay the amount or activity of a reporter protein is the signal.
Consider `CC(C)C(Nc1ncnc2nc[nH]c12)C(=O)O` (centres undefined), for which the log2 luciferase activity ratio is 0.37 (inactive).

Consider `C=C[C@]1(C)C[C@@H](OC(=O)CO)[C@@]2(C)[C@H](C)CC[C@]3(CCC(=O)[C@H]32)[C@@H](C)[C@@H]1O`, for which the log2 luciferase activity ratio is 0.127 (inactive).

`Oc1ccc(Cc2nccc3cc(O)c(O)cc23)cc1O`: the log2 luciferase activity ratio is -0.044 (inactive).

Take `Nc1ccccc1N=Nc1c(S(=O)(=O)O)cc2cc(S(=O)(=O)O)cc(O)c2c1O`: the log2 luciferase activity ratio was -0.0279 (inactive).

In the case of `COc1cccc2c1C(CO)N1C(C#N)C3CC(C(=O)O)C(C1C2)N3C` (centres undefined), the log2 luciferase activity ratio is -1.55 (active).

On to `Cc1cc(N2CCOCC2)nc2ccc(Cc3ccc4nc(N5CCOCC5)cc(C)c4c3)cc12`, for which the log2 luciferase activity ratio was 0.197 (inactive).

Turning to `O=C(O)C1C(C(=O)O)C(C(=O)O)C1C(=O)O` (centres undefined), the log2 luciferase activity ratio is -0.115 (inactive).

With `O=C(Nc1ccc(Nc2ccc3c(c2)C(=O)c2ccccc2C3=O)c2c1C(=O)c1ccccc1C2=O)c1ccccc1`, the log2 luciferase activity ratio was 0.326 (inactive).

Consider `CN(CCc1ccccn1)c1ccc2c(c1)C(=O)c1ccccc1-2`, for which the log2 luciferase activity ratio was 0.213 (inactive).

Regarding `O=C(O)c1ccc(Cc2ccccc2C(=O)O)cc1`, the log2 luciferase activity ratio was -0.21 (inactive).

Turning to `CCOc1ccc2c(ccc(/C=C\c3cc(C)c4cccnc4c3O)[n+]2C)c1`, the log2 luciferase activity ratio is -0.823 (active).

Consider `NC(CC(=O)O)(Cc1ccccc1)C(=O)O` (centres undefined), for which the log2 luciferase activity ratio is -0.129 (inactive).

With `O=C1c2ccccc2C(=O)N1CCCSc1ccccc1`, the log2 luciferase activity ratio was 0.412 (inactive).

Regarding `NNC(=O)CCc1ccc2ccc3ccccc3c2c1`, the log2 luciferase activity ratio was -0.0063 (inactive).

As to `CN1CCN(CC(=O)N2c3ccccc3Sc3cc4ccccc4cc32)CC1`, the log2 luciferase activity ratio is 0.0693 (inactive).

As to `Oc1cccnc1CN1CCCCC1`, the log2 luciferase activity ratio is -0.635 (active).

Regarding `O=C(O)Cc1c[nH]c2ccc(F)cc12`, the log2 luciferase activity ratio is -0.736 (active).

On to `O=C(O)c1nn(-c2ccc(Cl)cc2)c2c1C(=O)c1ccccc1C2=O`, for which the log2 luciferase activity ratio was 0.061 (inactive).

For `NCCSc1nc(-c2ccccc2)c(-c2ccccc2)o1`, the log2 luciferase activity ratio is -0.0133 (inactive).

Consider `Cc1ccn2c(CCc3nnc4cc(C)ccn34)nnc2c1`, for which the log2 luciferase activity ratio is -0.0744 (inactive).

In the case of `CC(=O)[C@H]1CC[C@@H]2[C@]1(C)CC=C1[C@]23C=C[C@]2(C[C@@H](O)CC[C@]12C)C(C(=O)O)C3C(=O)O` (some centres undefined), the log2 luciferase activity ratio was -0.137 (inactive).

Regarding `COc1ccc2c(c1)O[C@H]1c3ccc(O)cc3OC[C@@H]21`, the log2 luciferase activity ratio was 0.161 (inactive).

As for `CC[C@]12CCCN3CCc4c(n(c5ccccc45)C(=O)C1)[C@@H]32`, the log2 luciferase activity ratio is -0.317 (inactive).

For the compound `NCCNCC(O)CO` (centres undefined), the log2 luciferase activity ratio was 0.073 (inactive).

As to `COc1cc2oc3cc(=O)cc4oc(-c5ccccc5)cc(c2c2c1CCC(c1ccccc1)O2)c43` (centres undefined), the log2 luciferase activity ratio was 0.143 (inactive).

With `NC(=O)N/N=C1/CCC(O)CC1CC(=O)O` (centres undefined), the log2 luciferase activity ratio was -0.0076 (inactive).

Consider `O=C(O)C1C(C(=O)O)C2C(=O)C=CC1N2Cc1ccccc1` (centres undefined), for which the log2 luciferase activity ratio was 0.0328 (inactive).

For `NC1(C(=O)NC2(C(=O)O)CCCC2)CCCC1`, the log2 luciferase activity ratio is 0.0359 (inactive).

`Cc1nc(CN2CCCCC2)c(O)c(=O)[nH]1`: the log2 luciferase activity ratio was -0.0244 (inactive).

Consider `Cc1[nH]n(-c2ccc(S(=O)(=O)O)cc2)c(=O)c1N=Nc1ccccc1`, for which the log2 luciferase activity ratio is 0.391 (inactive).

`Cc1ccc(C)c(C2NC(=O)c3ccccc3N2)c1` (centres undefined): the log2 luciferase activity ratio was -0.685 (active).

Turning to `NC(=O)/C(=C\c1ccncc1)c1cccc2ccccc12`, the log2 luciferase activity ratio is -0.0804 (inactive).

As for `O=C1OC(c2ccc(O)c(-c3ccccc3)c2)(c2ccc(O)c(-c3ccccc3)c2)c2c(Cl)c(Cl)c(Cl)c(Cl)c21`, the log2 luciferase activity ratio was -0.153 (inactive).

With `Cc1cc(N2CCCCC2)nc2ccc(Cc3ccc4nc(N5CCCCC5)cc(C)c4c3)cc12`, the log2 luciferase activity ratio was 0.559 (inactive).

Turning to `Cc1ccc(S(=O)(=O)OCC(=O)O)cc1`, the log2 luciferase activity ratio is 0.01 (inactive).

Take `COc1ccc(C[N+](C)(C)N)cc1OC`: the log2 luciferase activity ratio is -0.225 (inactive).

For the compound `O=C(O)[C@H](c1ccccc1)[C@@H](C(=O)O)c1ccccc1`, the log2 luciferase activity ratio was -0.0929 (inactive).

`CC(C)(C)c1cc(Br)c(O)c(CN(Cc2cc(C(C)(C)C)cc(Br)c2O)C2CCCCC2)c1`: the log2 luciferase activity ratio is 0.147 (inactive).

On to `NC(N)=N/N=C/c1ccc(O)c(C(=O)O)c1`, for which the log2 luciferase activity ratio is 0.267 (inactive).

Take `NCc1ccc(C(=O)O)cc1`: the log2 luciferase activity ratio was 0.304 (inactive).

As to `Oc1c(C(O)(c2ccccc2)c2ccc3ccccc3c2O)ccc2ccccc12`, the log2 luciferase activity ratio is 0.313 (inactive).

As for `O=C(O)C/C=C/CC(=O)O`, the log2 luciferase activity ratio is -0.0603 (inactive).

On to `NC(N)=NC(N)=Nc1c(F)c(F)c(F)c(F)c1F`, for which the log2 luciferase activity ratio was 0.115 (inactive).

Turning to `O=C(O)CNC(=O)C1NC(C(F)(F)F)(C(F)(F)F)OC1(C(F)(F)F)C(F)(F)F` (centres undefined), the log2 luciferase activity ratio was 0.305 (inactive).

For the compound `O=C(O)CC1(C(=O)O)CCCCC1`, the log2 luciferase activity ratio was -0.621 (active).

For `CC(C)CCC[C@@H](C)[C@H]1CC[C@H]2[C@@H]3CC[C@H]4C[C@H](N)CC[C@]4(C)[C@H]3CC[C@]12C`, the log2 luciferase activity ratio was 0.0721 (inactive).

With `CC(=O)CC(=O)Nc1ccc2ccccc2c1`, the log2 luciferase activity ratio was 0.376 (inactive).

Take `N=C1C(O)C2(I)c3ccccc3N3C(=N)C(O)C4c5ccccc5N1C4C32` (centres undefined): the log2 luciferase activity ratio is 0.988 (inactive).

In the case of `Cc1c2cccc(Sc3ccccc3)c2c2c3c(cccc13)[S+](c1ccccc1)C2` (centres undefined), the log2 luciferase activity ratio is 0.38 (inactive).

Consider `O=C(O)C(C1NCCS1)N1C(=O)c2ccccc2C1=O` (centres undefined), for which the log2 luciferase activity ratio is -0.326 (inactive).

As to `CCC(C(=O)C(C)C(O)C(C)CCc1ccc(C)c(O)c1C(=O)O)C1OC(CC)(C2CCC(O)(CC)C(C)O2)CC1C` (centres undefined), the log2 luciferase activity ratio was -0.243 (inactive).

Take `Oc1ccc(-c2nc(-c3cccnc3)c(-c3ccc(F)cc3)[nH]2)cc1`: the log2 luciferase activity ratio is -0.338 (inactive).

For the compound `CC(=O)Nc1cc(CN2CCCCC2)c(O)c2ncccc12`, the log2 luciferase activity ratio is -0.0787 (inactive).

Consider `CCCCCC[C@H]([C@H](C)O)n1cnc2c(N)ncnc21`, for which the log2 luciferase activity ratio was -0.0979 (inactive).

On to `COc1ccc2c3c(ccc2c1)NC(C(=O)O)CC3` (centres undefined), for which the log2 luciferase activity ratio is 1.85 (inactive).

For `Cn1cc(NC(=O)c2cc(NC(=O)c3cc(NC=O)cn3C)cn2C)cc1C(=O)NCCC(=N)N`, the log2 luciferase activity ratio was -0.0884 (inactive).

Turning to `COC(=O)C1OC(SCCN)C(O)C(O)C1O` (centres undefined), the log2 luciferase activity ratio is 0.246 (inactive).

Turning to `CSc1nc(C)cc(Nc2ccc(O)c(CN3CCOCC3)c2)n1`, the log2 luciferase activity ratio is 0.0575 (inactive).

On to `Ic1ccc2c(c1)N(c1ccccc1)c1cc(N=c3ccc4nc5ccc(I)cc5n(-c5ccccc5)c-4c3)ccc1N2`, for which the log2 luciferase activity ratio is 0.338 (inactive).
